TGFb inhibitor: qHTS for Inhibitors of TGF-b; HepG2 CAGA-GFP TGF-b/SMAD3 reporter, GFP fluorescence, 18 h; TGF-beta stimulated, 500 pg/mL final; Potency, µM (titrated, usually from 46.1 µM), for the others: at the top dose activity, negative = inhibition, actives largely listed as inhibitors; 1.2% of 410,000 active; AID 588855, 2011; also: potency is read from the fitted curve at half-maximal effect; % is scaled to controls: 0 for no effect and ±100 for the full control effect; nearly all actives have a fitted effect of over 65% in size
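HEPG2 CAGA-GFP cells (1000/well, DMEM with 1% FBS) were pre-incubated 2 h at 37 degrees C, given compound by pin tool, then stimulated with TGF-beta at 500 pg/mL final for 18 h before per-cell GFP fluorescence imaging.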
HepG2 viability: qHTS for Inhibitors of TGF-b: Cytotox Counterscreen; HepG2 CAGA-GFP viability, ATP luminescence, 18 h; Potency, µM (highest dose often 46.1 µM), without a hit: at the top dose activity change, negative = cytotoxicity, actives largely listed as cytotoxic; 0.76% of 410,000 active; AID 588856, 2011; also: potency is read from the fitted curve at half-maximal effect
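HepG2 CAGA-GFP cells (1000/well, DMEM with 1% FBS) received compound, then TGF-beta at 500 pg/mL final, and were incubated 18 hours at 37 degrees C. Viability was read by CellTiter-Glo luminescence. Media-only wells were set as complete cell-killing and DMSO as no toxicity.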
IL-1B inflam inh: qHTS for Inhibitors of Inflammasome Signaling: IL-1-beta AlphaLISA Primary Screen | 4.7% of 360,000 active | activity change, % at 57.5 µM | THP-1 LPS/ATP IL-1B secretion, AlphaLISA, 16 h; stronger effect = lower value; in the data active = activity change below about -50%; inconclusive = mostly about -30% to -49%; also: % is scaled to controls: 0 for no effect and ±100 for the full control effect
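THP-1 cells pretreated 1 hr with compounds (up to 57.5 uM final), then stimulated with LPS (250 ng/mL final) plus ATP (1.25 mM final); secreted IL-1B measured by AlphaLISA after 16 hr, decreased signal indicating inhibition.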
DT40 TDP1 no CPT: qHTS for Inhibitors of human tyrosyl-DNA phosphodiesterase 1 (TDP1): qHTS in cells in absence of CPT; DT40 Tdp1-/- hTDP1 cells, no CPT, ATP luminescence, 48 h; Potency, µM (titrated, usually from 46.2 µM), without a hit: top-dose activity change, negative = growth inhibition, most hits filed as inhibitors; 15% of 420,000 active; AID 686978, 2013; also: potency is read from the fitted curve at half-maximal effect; % is scaled to controls: 0 for no effect and ±100 for the full control effect; nearly all actives have a fitted effect of over 55% in size
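Camptothecin absent (DMSO only). Human TDP1-complemented DT40 knockout cells, 400 cells/well, 37 °C for minimum 48 hr; ATP measured via CellTiter-Glo, 30 min dark incubation, luminescence.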
TDP1 block: qHTS Assay for Inhibitors of Tyrosyl-DNA Phosphodiesterase (TDP1). recombinant TDP1, AlphaScreen DNA substrate cleavage. Potency, µM (highest dose often 130 µM), for inactives: at the highest dose activity change, negative = inhibition, most hits filed as inhibitors. 0.28% of 350,000 active. AID 485290, 2010; also: potency is read from the fitted curve at half-maximal effect; % is scaled to controls: 0 for no effect and ±100 for the full control effect; nearly all actives have a fitted effect of over 40% in size
Target sequence (Q9NUW8 whole entry, looked up): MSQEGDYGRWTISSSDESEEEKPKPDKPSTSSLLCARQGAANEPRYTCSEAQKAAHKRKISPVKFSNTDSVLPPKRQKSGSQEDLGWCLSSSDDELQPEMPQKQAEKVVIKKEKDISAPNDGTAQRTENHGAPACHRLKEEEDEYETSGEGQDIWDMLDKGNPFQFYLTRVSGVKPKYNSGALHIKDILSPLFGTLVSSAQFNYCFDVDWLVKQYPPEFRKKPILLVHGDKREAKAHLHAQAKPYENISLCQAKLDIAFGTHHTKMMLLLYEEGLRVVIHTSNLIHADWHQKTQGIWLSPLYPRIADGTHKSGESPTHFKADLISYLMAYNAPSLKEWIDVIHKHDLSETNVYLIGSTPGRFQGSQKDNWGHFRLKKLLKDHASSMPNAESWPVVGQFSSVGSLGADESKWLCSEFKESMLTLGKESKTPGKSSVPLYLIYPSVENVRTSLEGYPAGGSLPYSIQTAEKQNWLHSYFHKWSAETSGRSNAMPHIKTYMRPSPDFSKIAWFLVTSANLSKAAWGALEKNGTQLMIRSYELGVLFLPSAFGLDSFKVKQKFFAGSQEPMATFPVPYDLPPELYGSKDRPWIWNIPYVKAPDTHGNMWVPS
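Compounds were preincubated with Tdp1 (1 nM final) for 15 min at room temperature before substrate (15 nM final) started a 5 min reaction; beads (10 ug/ml final) were then added for 10 min before AlphaScreen detection.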
TDP1 cell CPT: qHTS for Inhibitors of human tyrosyl-DNA phosphodiesterase 1 (TDP1): qHTS in cells in presence of CPT; 12% of 420,000 active; Potency, µM (doses to about 46.2 µM), for inactives: at the highest dose activity change, negative = growth inhibition, usual class: inhibitors; chicken DT40 Tdp1-/-;hTDP1 cells + 20 nM CPT, ATP luminescence, 48 h; also: potency is read from the fitted curve at half-maximal effect; % is scaled to controls: 0 for no effect and ±100 for the full control effect; nearly all actives have a fitted effect of over 55% in size
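Chicken DT40 Tdp1-/- cells complemented with human TDP1, 400 cells/well, exposed to compounds plus 20 nM camptothecin for at least 48 h at 37 C; viability read as ATP content by CellTiter-Glo luminescence.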
The depositor's hits bear a star; ? = inconclusive; · = no result given; [ ] = dose if it differs, or a comment. A selection: hits, their analogues and other compounds. The true share with any hit is near 19%. Unless noted, calls follow the shape of the dose curve; as a rule, active = well fitted curve in the direction sought with a large enough effect; inconclusive = small, poorly fitted or top-dose-only effect, or another doubt; inactive = no such curve, though single readings can be large; an effect the other way counts as inactive or inconclusive.

SMILES | TGFb inhibitor | HepG2 viability | IL-1B inflam inh | DT40 TDP1 no CPT | TDP1 block | TDP1 cell CPT
O=C(Nc1cccnc1)c1ccc(N2CCOCC2)c([N+](=O)[O-])c1 | 0% | -23% | -24 | -13% | · | -19%
CCOc1ccc(-c2nn(CC(=O)NC3CCCC3)c3c2cnc2ccc(C)cc23)cc1 | 10% | -4% | · | 3% | 7% | -3%
CCCN1CNc2c(c(=O)[nH]c(=S)n2CCc2cccc(OC)c2OC)C1 | · | · | · | -29% | -9% | -15%
COc1cc(NC(=O)c2cccnc2Sc2ccc(Cl)cc2)cc(OC)c1OC | 4% | -29% | 1 | ? | 2% | ?
O=C(NCC(c1cccnc1)N1CCc2ccccc21)c1ccccc1Br (configuration not stated) | -14% | -9% | · | ? | 4% | ?
S=C1NC[C@H](Cc2cccc3ccccc23)N1CC1CCCCC1 | ? | -8% | 18 | 23µM* | 7% | ?
Cc1ccc(C(=O)Nc2ccccc2C(=O)NCc2ccco2)cc1S(=O)(=O)N1CCCCC1 | -7% | 7% | 2 | 16µM* | 0% | ?
Cc1oc(-c2cccc(NC(=O)c3ccccn3)c2)nc1CNC(=O)C#Cc1ccccc1 | · | · | · | 23µM* | · | ?
O=C(Nc1ccccc1)c1ccc2c(c1)CCN2S(=O)(=O)c1ccccc1 | -17% | -32% | -22 | ? | 0% | ?
CCCOc1ccc(Br)cc1-c1cc(-c2ccc(Cl)cc2)[nH]c1-c1ccncc1 | · | · | · | · | 10% | ·
Cn1cc(CN2CCCC(C(=O)c3ccc(-c4ccccc4)cc3)C2)cn1 (configuration not stated) | -5% | -43% | -13 | 16µM* | 6% | -24%
COc1cccc(CNn2c(-c3cccc(C)c3)nc3ccccc3c2=O)c1 | ? | -32% | -71* | 18µM* | 3% | ?
COc1ccc(C(C#N)=C2C=C(Cl)C(=NO)C=C2Cl)cc1 | ? | -54% | -6 | 2.6µM* | · | 3.3µM*
O=S(=O)(c1ccc(NC(=S)N2CCOCC2)cc1)N1CCCCC1 | 8% | -6% | 31 | 15µM* | · | -29%
O=C1c2ccccc2C(Nc2ccc3c(c2)OCCO3)N1Cc1ccccc1 (configuration not stated) | -17% | -18% | -3 | 16µM* | 13% | 29µM*
COc1ccc(CNc2nc(NCc3ccc(OC)c(OC)c3)n(C(=O)c3cccs3)n2)cc1OC | -21% | 5% | ? | 15µM* | 9% | 16µM*
O=C(O)c1cc(=O)c2c(Cl)cc(Cl)cc2[nH]1 | -9% | -2% | 19 | 7% | -9%[56.1 µM] | 3%
CN(C)C(=O)CN1CCN(c2nc3nonc3nc2N2CCCCC2)CC1 | 4% | -15% | -17 | ? | 4% | -15%
COc1ccc(CNC(=O)CCc2ccc(S(=O)(=O)N3CCCCCC3)cc2)cc1 | -4% | -5% | -11 | ? | -3%[56.1 µM] | ?
Cc1nc(NC(=O)c2ccccc2)sc1C1(C)CC(c2ccccc2F)=NO1 (configuration not stated) | -12% | -22% | 45 | -95% | 4% | -97%
CCc1ccc(N(CC)C(=O)c2cc3c(=O)oc4ccc(C)cc4c3s2)cc1 | 1% | -2% | · | ? | 2% | -9%
CCCCCCCCCCCCCCCC(=O)C1=C(O)C(CO)OC1=O (configuration not stated) | · | · | · | 6% | 21% | -4%
CCOC(=O)N/N=C(C)/C=C/c1ccco1 | 11% | -1% | 15 | -19% | 6% | 12%
CCC(=O)N1c2ccc(S(=O)(=O)N3CCC(C)CC3)cc2CC1C (configuration not stated) | 2% | -26% | · | -27% | 5% | -29%
CC(C)c1ccc(CC(=O)N2CCC2(C)C(=O)Nc2ccc3c(c2)OCO3)cc1 (configuration not stated) | -18% | -22% | 29 | 18µM* | · | ?
SMILES | TGFb inhibitor | HepG2 viability | IL-1B inflam inh | DT40 TDP1 no CPT | TDP1 block | TDP1 cell CPT
O=C(O)Cc1cccc(OCCCN(Cc2cccc(C(F)(F)F)c2Cl)CC(c2ccccc2)c2ccccc2)c1 | · | · | · | · | -7% | ·
Cn1nc(C(C)(C)C)cc1C(=O)Sc1cccc(Br)c1 | 5% | 2% | -81* | 10µM* | · | 3.7µM*
CCOC(=O)c1c(N2C(=O)C=CC2=O)sc(C)c1C | 16µM* | -92% | -96* | 2.6µM* | 5% | 1.2µM*
COc1ccc([C@H]2[C@@H]3C=CCC[C@@]3(C)C(=O)N2Cc2ccccc2)cc1Cl | ? | -21% | -9 | 21µM* | 5% | ?
COc1ccc(NC(=O)CCNC(=O)c2ccco2)cc1Cl | 1% | 4% | -7 | -3% | 0% | 2%
O=C(CSc1ccccc1C(=O)O)Nc1ccc2c(c1)OCO2 | -2% | 12% | 12 | 28% | 2% | -5%
